# Experimental data as given in PubChem BioAssay.
# Calls of active or inactive are those of the source.
# How the values were obtained:
# [1] = compound effects on differentiated 3T3-L1 adipocyte viability – cell-based, 3T3-L1 adipocytes, calcein-AM fluorescence, 48 h, basal, profiling panel (AID 1163); conditions: 3T3-L1 adipocytes viability, higher = more signal
# [2] = compound effects on hepatocellular carcinoma cell viability – HepG2, calcein-AM fluorescence, 48 h, basal, profiling panel (AID 1164); conditions: higher = more signal
# [3] = compound effects on multiple myeloma cell viability – MM1S, calcein-AM fluorescence, 48 h, basal, profiling panel (AID 1165); conditions: higher = more signal
# [4] = calcein-AM signal in unstimulated myeloma cells – cell-based, calcein-AM fluorescence, 48 h, PK04 Diversity Set, profiling panel (AID 1166); conditions: RPMI8226 myeloma viability, higher = more signal;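 further: cells grown under basal conditions without added stimulus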
# [5] = JC-1 mitochondrial signal, unstimulated HepG2 cells – cell-based, JC-1 fluorescence, 24 h, 100 nL compound, profiling panel (AID 1167); conditions: HepG2 mitochondrial potential, higher = more signal
# [6] = JC-1 mitochondrial signal, unstimulated adipocytes – cell-based, JC-1 fluorescence, 3T3-L1 adipocytes, 24 h, 100 nL compound, profiling panel (AID 1168); conditions: JC-1 mitochondrial fluorescence, higher = more signal, called active from +8 up or from −8 down
# [7] = JC-1 mitochondrial signal, unstimulated myeloma cells – cell-based, JC-1 fluorescence, RPMI8226, 24 h, 100 nL compound, profiling panel (AID 1169); conditions: JC-1 mitochondrial potential fluorescence, higher = more signal
# [8] = JC-1 mitochondrial signal, unstimulated MM1S myeloma – cell-based, JC-1 fluorescence, 24 h, 100 nL compound, profiling panel (AID 1170); conditions: MM1S mitochondrial potential, higher = more signal
# [9] = resazurin metabolic signal in A549 cells – cell-based, resazurin fluorescence, 24 h, PK04 Diversity Set, profiling panel (AID 1171); conditions: A549 viability, higher = more signal, called active from +8 up or from −8 down
# [10] = resazurin metabolic signal in HepG2 cells – cell-based, resazurin fluorescence, 24 h, PK04 Diversity Set, profiling panel (AID 1172); conditions: HepG2 viability, higher = more signal
# [11] = budding yeast growth changes without added modifier – OD600, strain BY4716, 24 h, basal condition, primary screen (AID 1173); conditions: S. cerevisiae BY4716 growth, OD600, 24 h; higher = more signal, called active from +8 up or from −8 down
# [12] = viability profiling in MM1S myeloma cells – cell-based, resazurin fluorescence, basal, 24 h, PK04 Diversity Set, profiling panel (AID 1174); conditions: higher = more signal, called active from +8 up or from −8 down
# [13] = target: Dihydroorotate dehydrogenase (quinone), mitochondrial (Plasmodium falciparum (isolate 3D7)) (UniProt Q08210); assay: inhibition of P. falciparum DHODH – biochemical, C-terminal His tag, absorbance 600 nm, primary screen (AID 1175); conditions: PfDHODH enzyme, DCIP absorbance 600 nm; higher = more signal, called active from +8 up or from −8 down;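 further: recombinant parasite enzyme with a five histidine tag at its C terminus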
# [14] = growth modulation of vineyard yeast isolate – strain RM11-1a, OD600, basal, 24 h, primary screen (AID 1177);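 further: cultures grown under basal conditions with no added stressor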; conditions: S. cerevisiae RM11-1a growth, OD600, 24 h; higher = more signal, called active from +8 up or from −8 down
# [15] = growth of efflux-deficient E. coli DRC39 – strain DRC39, OD650, 24 h, E. coli filamentation inducers, primary screen (AID 1178);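 further: growth measured as culture turbidity by optical density at 650 nm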; conditions: E. coli DRC39 acrAB, higher = more signal, called active from +8 up or from −8 down
# [16] = growth of efflux-deficient E. coli DRC39 – strain DRC39, OD650, 48 h, E. coli filamentation inducers, primary screen (AID 1179);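 further: screen aims at cell division blockers that make cells filament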; conditions: E. coli DRC39 delta-acrAB growth, higher = more signal, called active from +8 up or from −8 down
# [17] = viability profiling in RPMI8226 myeloma cells – cell-based, resazurin fluorescence, basal, 24 h, PK04 Diversity Set, profiling panel (AID 1180); conditions: higher = more signal;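 further: RPMI8826 multiple myeloma cell line at 5000 cells per well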
# [18] = target: E3 ubiquitin-protein ligase XIAP (Homo sapiens) (UniProt P98170); assay: small molecules binding XIAP protein – biophysical, small-molecule microarray, fluorescence 635 nm, primary screen (AID 1181); conditions: higher = more signal;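 further: score merges 667 nm emission and signal to noise over triplicate slides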
# [19] = system: XIP peptide (Xip251-270) binding; assay: XIP fragment 251-270 binding compounds – biochemical, small-molecule microarray, fluorescence 635/667 nm, 0.1 µg/mL protein, primary screen (AID 1182); conditions: fluorescent protein binding, 635 nm, higher = more signal, called active from +8 up or from −8 down
# XIP peptide (Xip251-270) = assay: compounds binding XIP fragment 251-270 – biochemical, small-molecule microarray, fluorescence 635/667 nm, 0.5 µg/mL protein, primary screen (AID 1183); conditions: fluorescence 635 nm, higher = more signal
# Chain of Dihydroorotate dehydrogenase (quinone), mitochondrial (Plasmodium falciparum (isolate 3D7)) (Q08210 whole entry, looked up): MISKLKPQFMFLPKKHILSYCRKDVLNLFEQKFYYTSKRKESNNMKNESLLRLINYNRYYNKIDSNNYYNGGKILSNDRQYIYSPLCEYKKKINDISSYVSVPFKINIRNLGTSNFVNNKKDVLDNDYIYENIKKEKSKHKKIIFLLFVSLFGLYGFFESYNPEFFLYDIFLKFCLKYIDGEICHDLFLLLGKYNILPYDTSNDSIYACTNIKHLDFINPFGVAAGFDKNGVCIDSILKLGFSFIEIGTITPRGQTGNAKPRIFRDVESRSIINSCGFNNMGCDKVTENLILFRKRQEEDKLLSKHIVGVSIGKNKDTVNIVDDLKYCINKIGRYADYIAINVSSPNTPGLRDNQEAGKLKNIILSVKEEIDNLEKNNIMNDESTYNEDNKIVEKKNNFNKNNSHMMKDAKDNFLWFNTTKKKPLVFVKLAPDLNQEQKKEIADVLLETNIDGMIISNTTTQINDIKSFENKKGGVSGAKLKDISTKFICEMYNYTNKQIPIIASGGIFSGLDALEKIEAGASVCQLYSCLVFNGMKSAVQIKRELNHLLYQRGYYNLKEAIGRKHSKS
# Chain of E3 ubiquitin-protein ligase XIAP (Homo sapiens) (P98170 whole entry, looked up, the tested form may be a part): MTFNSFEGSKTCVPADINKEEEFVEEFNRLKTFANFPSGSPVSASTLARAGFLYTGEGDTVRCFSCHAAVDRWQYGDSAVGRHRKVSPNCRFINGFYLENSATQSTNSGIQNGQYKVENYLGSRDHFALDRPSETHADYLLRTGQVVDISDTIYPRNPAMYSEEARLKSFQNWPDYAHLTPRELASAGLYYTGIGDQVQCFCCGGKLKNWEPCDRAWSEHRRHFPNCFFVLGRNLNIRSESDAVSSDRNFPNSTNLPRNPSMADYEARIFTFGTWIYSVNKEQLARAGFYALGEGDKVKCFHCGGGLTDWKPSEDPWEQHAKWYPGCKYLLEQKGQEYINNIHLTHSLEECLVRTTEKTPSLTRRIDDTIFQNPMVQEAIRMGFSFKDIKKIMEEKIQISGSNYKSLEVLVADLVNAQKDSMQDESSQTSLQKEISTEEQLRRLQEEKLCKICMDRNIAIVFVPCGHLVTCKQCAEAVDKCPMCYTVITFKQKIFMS
Structure (SMILES),z-score [1],z-score [2],z-score [3],z-score [4],z-score [5],z-score [6],z-score [7],z-score [8],z-score [9],z-score [10],z-score [11],z-score [12],composite z-score [13],z-score [14],z-score [15],z-score [16],z-score [17],composite z-score [18],composite z-score [19],composite z-score (XIP peptide (Xip251-270))
O=C(NO)[C@]1(Cc2ccccc2)N=C(c2ccc(OCCCO)cc2)O[C@@H]1c1ccccc1,1.33,1.18,1.87,-0.459,1.59,1.3 (inactive),-0.737,1.02,1.02 (inactive),1.47,-2.78 (inactive),1.41 (inactive),0.461 (inactive),-4.43 (inactive),2.26 (inactive),2.18 (inactive),0.963,0.0402,-0.592 (inactive),-1.32
C=CCN1C(=O)[C@@]2(O[C@@H](CCn3cc(CCO)nn3)[C@H]([Si](C)(C)c3ccc(OC)cc3)[C@H]2C)c2cc(NC(=O)c3ccc(OC)cc3)ccc21,1.2,-0.408,-2.91,-3.3,0.978,0.659 (inactive),-0.925,0.212,-1.27 (inactive),-0.322,-4.11 (inactive),-1.55 (inactive),-0.118 (inactive),0.901 (inactive),1.55 (inactive),1 (inactive),-1.51,-0.168,-0.025 (inactive),0.442
COCCOC(=O)N1C(=O)[C@@]2(c3cc(C#CCNC(N)=O)ccc31)[C@H](c1ccccc1OCCO)N1[C@H](c3ccccc3)[C@H](c3ccccc3)OC(=O)[C@H]1[C@@H]2C(=O)Nc1nc2ccccc2s1,1.32,-0.272,-1.56,0.501,-2.92,1.04 (inactive),-1.06,-1.32,0.627 (inactive),0.0177,-0.267 (inactive),1.22 (inactive),-0.183 (inactive),1.17 (inactive),-0.17 (inactive),0.599 (inactive),1.39,0.396,-0.377 (inactive),0.501
C=CCNC(=O)[C@H]1[C@@H]2C(=O)O[C@@H](c3ccccc3)[C@@H](c3ccccc3)N2[C@@H](c2ccccc2OCCO)[C@]12C(=O)N(C(=O)OCCOC)c1ccc(C#CCCO)cc12,0.674,-0.123,-2.04,-1.42,0.534,0.825 (inactive),-0.847,-0.665,0.659 (inactive),-0.156,0.799 (inactive),0.287 (inactive),-0.409 (inactive),1.57 (inactive),0.488 (inactive),0.985 (inactive),-0.0311,0.355,0.58 (inactive),0.507
Cc1ccc(N2C(=O)c3ccccc3[C@](C)(C(=O)NCC(F)(F)F)[C@@H]2c2ccc(CO)cc2)nc1,1.45,0.529,-0.436,-1.45,-0.106,-0.603 (inactive),0.54,1.04,0.451 (inactive),0.125,-1.08 (inactive),1.57 (inactive),0.534 (inactive),0.216 (inactive),0.24 (inactive),0.536 (inactive),1.4,0.0506,-0.0838 (inactive),-0.964
COC(=O)C(CC#Cc1ccc2c(c1)[C@]1(C(=O)N2)[C@H](C(N)=O)[C@H]2C(=O)O[C@H](c3ccccc3)[C@H](c3ccccc3)N2[C@@H]1c1ccc(O)cc1)C(=O)OC,0.915,0.72,0.555,-1.42,-2.22,-0.2 (inactive),-1.17,1.25,1.16 (inactive),0.259,-1.26 (inactive),1.52 (inactive),-0.0538 (inactive),0.208 (inactive),0.105 (inactive),0.572 (inactive),1.27,0.0239,1.07 (inactive),-1.13
NCCCCCNC(=O)[C@H]1C[C@H]2C(=O)NCC(=O)N2[C@H]1c1ccc(O)cc1,1.46,-0.252,-0.249,0.502,0.848,-0.36 (inactive),-0.806,0.231,0.518 (inactive),-1.2,0.375 (inactive),0.352 (inactive),-0.0658 (inactive),0.774 (inactive),0.172 (inactive),0.214 (inactive),1.18,-0.0918,1.28 (inactive),0.57
COC(=O)C(CC#Cc1ccc2c(c1)[C@]1(C(=O)N2)[C@H](C(=O)O)[C@H]2C(=O)O[C@H](c3ccccc3)[C@H](c3ccccc3)N2[C@@H]1c1ccc(OCCO)cc1)C(=O)OC,0.313,1.27,-2.5,-3.54,-0.532,0.587 (inactive),-0.746,0.171,0.7 (inactive),0.821,-0.842 (inactive),1.22 (inactive),-15.4 (active),0.338 (inactive),1.6 (inactive),1.72 (inactive),-2.37,-0.207,1.68 (inactive),0.836
